Assay outcomes as filed in PubChem BioAssay.
Tau fluor counter – Counterscreen qHTS for Inhibitors of Tau Fibril Formation, Fluorescence Polarization; AID 1463, 2008; Potency, µM (highest dose often 57.7 µM), inactives show top-dose activity change, negative = decrease; 280,000 tested, 0.93% active; tau K18 P301L Alexa594 fluorescence, heparin fibrillization; further: nearly all actives have a fitted effect of over 55% in size
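Human tau K18 P301L (15 uM unlabeled, 0.24 uM Alexa 594-labeled) in 100 mM sodium acetate pH 7 with 20 uM heparin, 6 hr at 37 C. ThT 30 uM added, 1 hr ambient; Alexa 594 FP and total fluorescence read at 555/632 nm.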
Tau fibril ThT – qHTS for Inhibitors of Tau Fibril Formation, Thioflavin T Binding; Microtubule-associated protein tau (Homo sapiens), P10636; recombinant tau K18 P301L, heparin-induced fibrillization, ThT fluorescence; Potency, µM (titrated, usually from 57.4 µM), for inactives: at the highest dose activity, negative = inhibition, hits mostly inhibitors; 270,000 tested, 2.1% active; further: nearly all actives have a fitted effect of over 55% in size
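Fibril formation assay: tau K18 P301L at 15 uM with trace Alexa 594 label, heparin inducer 20 uM, pH 7 sodium acetate buffer, 37 C for 6 hr; endpoint ThT signal.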
Tau fibril FP – qHTS for Inhibitors of Tau Fibril Formation, Fluorescence Polarization. AID 1468, 2008. Potency, µM (series often up to 57.7 µM), for inactives: at the top dose activity, negative = inhibition, usual class: inhibitors. 280,000 tested, 0.39% active. Microtubule-associated protein tau (Homo sapiens), P10636. K18 P301L tau heparin fibrillization, Alexa594 FP, 6 h; further: nearly all actives have a fitted effect of over 55% in size
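Quantitative HTS format: compounds meet 15 uM recombinant K18 P301L tau and Alexa 594-tau tracer in 100 mM sodium acetate pH 7; 20 uM heparin triggers fibrillization at 37 C over 6 hr; FP gives the signal.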
RORgamma inh – qHTS for inhibitors of ROR gamma transcriptional activity; Drosophila S2 Gal4-RORgamma UAS-luciferase reporter, 20 h; Potency, µM (series often up to 53.6 µM), for the others: at the top dose activity change, negative = inhibition, actives largely listed as inhibitors; 310,000 tested, 5.4% active; AID 2551, 2010; further: nearly all actives have a fitted effect of over 60% in size
Target sequence (P51450 whole entry, looked up, the tested form may be a part): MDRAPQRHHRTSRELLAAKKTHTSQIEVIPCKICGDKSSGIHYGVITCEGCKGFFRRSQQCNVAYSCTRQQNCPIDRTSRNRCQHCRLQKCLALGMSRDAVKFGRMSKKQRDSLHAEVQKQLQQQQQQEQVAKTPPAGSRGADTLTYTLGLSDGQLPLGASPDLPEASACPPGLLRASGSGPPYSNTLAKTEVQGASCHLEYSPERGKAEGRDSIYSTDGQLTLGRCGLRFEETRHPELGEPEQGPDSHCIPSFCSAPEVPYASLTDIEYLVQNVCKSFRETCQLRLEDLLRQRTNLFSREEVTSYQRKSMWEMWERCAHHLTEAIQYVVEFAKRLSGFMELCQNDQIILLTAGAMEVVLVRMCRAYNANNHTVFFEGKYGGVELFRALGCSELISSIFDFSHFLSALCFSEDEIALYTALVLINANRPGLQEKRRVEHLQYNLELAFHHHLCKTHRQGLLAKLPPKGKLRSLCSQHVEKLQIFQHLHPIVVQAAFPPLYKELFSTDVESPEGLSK
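ROR gamma transcriptional activity was tracked as Gal4-UAS luciferase output in stably transfected Drosophila Schneider cells, with compound added 1 hr before 700 uM copper sulfate induction and a 20 hr ambient-temperature incubation.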
VP16 counter – VP16 counterscreen qHTS for inhibitors of ROR gamma transcriptional activity; Drosophila S2 Gal4-VP16 UAS-luciferase, luminescence, 20 h; Potency, µM (doses to about 53.6 µM), for the others: top-dose activity, negative = inhibition, hits mostly inhibitors; 310,000 tested, 3.5% active; AID 2546, 2010;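 further: Gal4-VP16 expression switched on by copper sulfate through the metallothionein promoter; nearly all actives have a fitted effect of over 50% in size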
* = called active by the depositor; ? = inconclusive; . = no result shown; [ ] = remark or other dose. An excerpt weighted towards active compounds, which were near 7.3% of everything screened. The call rests on the fitted dose curve; in most records, active means well fitted curve in the direction sought with a large enough effect; inconclusive means small, poorly fitted or top-dose-only effect, or another doubt; inactive means no such curve, though single readings can be large; an effect the other way counts as inactive or inconclusive. On the % scale 0 is the no-effect control and ±100 the full control effect; potency means the concentration at half of the fitted maximal effect.

SMILES	Tau fluor counter	Tau fibril ThT	Tau fibril FP	RORgamma inh	VP16 counter
Nc1cc(N2CCOCC2)c(Cl)cc1[N+](=O)[O-]	5.5%	?	3.6%	14.5%	6.3%
Cc1oc2ncn(C)c(=O)c2c1C(=O)Nc1ccc(F)cc1	0.3%	1.5%	0.0%	.	.
CCCCc1ccc(NC(=O)COc2ccc(C(=O)Nc3ccccc3C)cc2)cc1	-0.5%	-10.8%	4.3%	?	11.2µM*
CCn1c(COc2ccccc2C)nnc1SCC(=O)OC	-1.2%	1.9%	-2.4%	3.0%	3.1%
O=C(NCc1ccccc1)c1c[nH]c2ccc(F)cc2c1=O	.	.	.	?	1.2%
O=C(N/N=C/c1sc2ccccc2c1O)c1cccc2ccccc12	?	10µM*	-12.6%	1.78µM*	4.47µM*
CCOC(=O)Nc1ccc(C(=O)/C=C/c2ccccc2)cc1	-12.0%	?	3.4%	7.08µM*	?
COC(=O)C1=C(C)NC(=S)NC1c1ccc(-c2cc(Cl)ccc2Cl)o1 (centres undefined)	-11.0%	-3.1%	-17.0%	3.98µM*	4.47µM*
CC(C)NC(=S)Nc1ccc(Oc2ccccc2)cc1	-26.7%	3.3%	9.1%	?	-17.5%
COc1ccc(NS(=O)(=O)c2cccc(NC(=O)c3ccc(S(=O)(=O)N4CCCCCC4)cc3)c2)cc1	?	13.2%	?	-52.4%	3.16µM*
O=C(/C=C/c1ccco1)c1cccnc1	.	.	.	-17.1%	2.8%
Cc1ccsc1/C=N/Nc1ccc(C(=O)O)cc1	.	.	.	1.12µM*	0.224µM*
CCCCCNS(=O)(=O)c1cc2c3c(c1)CCC(=O)N3CCC2	.	.	.	-1.8%	-10.1%
CC(=O)N1CC(C)Sc2ccc(S(=O)(=O)NC3CCCCC3C)cc21 (centres undefined)	.	.	.	23.1%	-0.6%
CCc1ccc2c(Cl)c(C(=O)N/N=C/c3c[nH]c4ccccc34)sc2c1	11.2µM*[quencher]	10µM*	?	8.91µM*	-6.5%
COc1ccccc1-c1nnc(NC(=O)C2=COCCO2)o1	5.6%	8.5%	6.7%	2.24µM*	2.82µM*
N#CC1=C(c2ccccc2)/C(=C/c2ccccc2)OC1=O	?	-25.2%	8.5%	3.55µM*	2.24µM*
O=C(NCCO)c1ccc(Oc2ccc(C(F)(F)F)cc2[N+](=O)[O-])cc1	-5.0%	-4.2%	6.8%[2.34 µM]	26.3%	-4.3%
CCCCC1=NN2C(=N)CC(=O)N=C2S1	0.3%	-9.9%	7.3%	10µM*	0.7%
O=C(Nc1cc(Br)c(O)c(Br)c1)c1cccc(NC(=O)c2ccco2)c1	.	.	.	-0.6%[1.91 µM]	-0.1%
Cn1c(=O)c2sccc2n2c(CCC(=O)NCc3ccccc3)nnc12	-13.9%	-5.8%	-5.7%	.	.
CCCNC(=O)C1CCC(Cn2c(=O)c3sccc3n(CC(=O)N3CCCC(C)C3)c2=O)CC1 (centres undefined)	9.4%	8.3%	7.8%	.	.
O=C(N/N=C/c1ccccc1F)c1cccc(NC(=O)c2ccccc2Cl)c1	.	.	.	15.8%	-3.7%
COc1ccc(OCc2ccc(/C=N\NC(=O)c3sccc3C)o2)cc1	.	.	.	11.2µM*	?
COC(=O)N/N=C1\CCCc2ccccc21	3.1%	1.3%	5.0%	20.5%	1.5%
N#CC(C#N)=C1C=CC=CN1/C(=C\c1ccco1)C(=O)c1ccccc1	?	14.1µM*	20µM*	5.01µM*	1.78µM*
CC1CN(c2ccc([N+](=O)[O-])c(NCCOc3ccccc3)c2)CC(C)N1 (centres undefined)	.	.	.	-12.1%	0.2%
